Plk1 PBD FP: Plk1 polo box domain binding inhibitors, primary screen, biochemical, fluorescence polarization | inhibition, %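 (tested at about 20 µM)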 | Serine/threonine-protein kinase PLK1 (Homo sapiens), P53350 | Plk1 PBD phosphopeptide binding | AID 693, 2007 | 0.13% of 97,000 active; in the data active = inhibition above about 34%, passing the limit was not always enough
Pyk2 oligo antag: antagonists of Pyk2 self-association, primary screen, Q293 cells, FERM NanoBiT luminescence, HTS | hits give low values | z-score (the deposit names both 25 µM and 10 µM) | 0.83% of 99,000 active | AID 1347419, 2020 | Protein-tyrosine kinase 2-beta (Homo sapiens), Q14289;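 active = Z-score of -3 or lower, scaled per plate to the spread of control and sample wells; inactive = z-score above -3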;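 also: negative z-score means lost luminescence so less FERM oligomerization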
PTPN22 act: LYP phosphatase activators, primary screen, biochemical, DiFMUP fluorescence, 2 µM | Tyrosine-protein phosphatase non-receptor type 22 (Homo sapiens), Q9Y2R2 | recombinant LYP; 0 = plate median, 100 = signal doubled | activation, % at 2 µM | 0.11% of 96,000 active;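 active = activation at 2 µM above a set limit, the mean plus 5 SD, cut at about 37% in these data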
PTPN22 inh 2: PTPN22 phosphatase inhibitors, primary screen, biochemical, DiFMUP fluorescence, 2 µM; Tyrosine-protein phosphatase non-receptor type 22 (Homo sapiens), Q9Y2R2; recombinant LYP catalytic domain; inhibition, % at 2 µM; 0.21% of 96,000 active; AID 640, 2007;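 active = inhibition at 2 µM at or above a set limit, the screen mean plus 3 SD, cut at about 24% in these data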;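 also: 0% = DMSO with enzyme and 100% = enzyme fully blocked by orthovanadate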
PLK1 inh: human PLK1 kinase inhibitors, primary screen, biochemical, TR-FRET; Serine/threonine-protein kinase PLK1 (Homo sapiens), P53350; recombinant PLK1 kinase, TR-FRET peptide phosphorylation; inhibition, % at 10 µM; 0.53% of 97,000 active; AID 619, 2007;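 active = inhibition of 50% or more in the single-concentration screen; inactive = inhibition below 50%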;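 also: 0% = DMSO max control and 100% = H-89 dihydrochloride min control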
Starred values were filed as active, the others as inactive. A selection: hits, their analogues and other compounds. The true share with any hit is near 1.7%.

Cc1csc(C(=O)O)c1-n1cccc1 was read as Plk1 PBD FP 28.7, Pyk2 oligo antag -0.04, PTPN22 act -8.8, PTPN22 inh 2 10.2 and PLK1 inh 54.5*.
For Cc1cccc(OCc2nc3c4c(ncn3n2)-c2ccccc2CC42CCCC2)c1 the results were Pyk2 oligo antag 0.66.
`CC(/C=N/n1c(C2CCCCC2)n[nH]c1=S)=C\c1ccccc1` gave Plk1 PBD FP -6.0, Pyk2 oligo antag -2.62, PTPN22 act -22.9, PTPN22 inh 2 25.6* and PLK1 inh -7.2.
Screening Cc1ccc(C(=O)n2nc(-c3ccco3)nc2N)cc1 returned Plk1 PBD FP -10.2, Pyk2 oligo antag 0.73, PTPN22 act -27.5, PTPN22 inh 2 28.8* and PLK1 inh -10.5.
COc1ccc(-n2c3c(c(=O)[nH]c2=O)C(C(F)(F)F)(C(F)(F)F)N=C(CC(C)C)N3)cc1 was read as Plk1 PBD FP -10.9, Pyk2 oligo antag -2.5, PTPN22 act 8.7, PTPN22 inh 2 -4.8 and PLK1 inh -9.6.
Cc1oc(-c2ccccc2F)nc1CS(=O)CC(=O)NCc1cccs1 (stereo not given) was read as Plk1 PBD FP -5.5 and PLK1 inh 62.2*.
For C=CCn1c(=O)/c(=C/c2ccc(O)cc2)s/c1=C(/C#N)c1nnc2n1CCCCC2 the results were Plk1 PBD FP -171.3, Pyk2 oligo antag -3.07*, PTPN22 act -10.2, PTPN22 inh 2 7.1 and PLK1 inh -12.6.
For N#CC1=C(N)Oc2cc(O)ccc2C1c1ccncc1 (stereo not given) the results were Plk1 PBD FP -25.1, Pyk2 oligo antag -0.13, PTPN22 act 1.9, PTPN22 inh 2 -4.8 and PLK1 inh 5.7.
`Cc1cc(-c2ccccc2)n2ncc(C#N)c2n1` gave Plk1 PBD FP 23.8 and PLK1 inh 54.3*.
For c1ccc(-n2cnc3cc(NCc4ccccn4)ccc32)cc1 the results were Plk1 PBD FP 12.4, Pyk2 oligo antag -3.42*, PTPN22 act -0.5, PTPN22 inh 2 -2.8 and PLK1 inh -4.6.
For CCc1ccc(N(C(=O)c2snc(C(N)=O)c2N)C(C(=O)NCCC(C)C)c2c[nH]c3ccccc23)cc1 (stereo not given) the results were Plk1 PBD FP 11.6, Pyk2 oligo antag -0.19, PTPN22 act -15.1, PTPN22 inh 2 16.9 and PLK1 inh -13.2.
For O=C(COC(=O)c1c2c(nc3ccccc13)CCCC2)Nc1ccc2c(c1)OCO2 the results were Plk1 PBD FP 11.7, Pyk2 oligo antag -3.47*, PTPN22 act 5.7, PTPN22 inh 2 -6.3 and PLK1 inh -6.2.
COc1ccc(C(O)Cc2nc3ccccc3n2C)cc1OC (stereo not given) was read as Plk1 PBD FP -13.2, Pyk2 oligo antag 0.63, PTPN22 act -2.2, PTPN22 inh 2 1.3 and PLK1 inh -8.7.
CN(C)c1ccc(C2NCC(CCl)O2)cc1 (stereo not given) was read as Plk1 PBD FP 8.3, Pyk2 oligo antag 0.77, PTPN22 act -8.1, PTPN22 inh 2 10.3 and PLK1 inh -8.0.
Screening COc1cccc(-c2nc(CS(=O)CC(=O)NC3CC3)c(C)o2)c1 (stereo not given) returned Plk1 PBD FP -11.9 and PLK1 inh 69.3*.
O=c1cc(CN2CCN(S(=O)(=O)c3ccc4c(c3)OCCO4)CC2)c2ccc(O)cc2o1 was read as Plk1 PBD FP 9.0, Pyk2 oligo antag -3.87*, PTPN22 act -5.3, PTPN22 inh 2 3.8 and PLK1 inh -15.8.
`O=C(CSc1nnc2scc(-c3ccccc3)n12)c1ccc2c(c1)OCCO2` gave Plk1 PBD FP -26.3 and PLK1 inh 59.4*.
For COc1ccc(-c2cc(C(F)(F)F)c3c(=O)n(-c4ccccc4)[nH]c3n2)cc1 the results were Plk1 PBD FP 7.2, Pyk2 oligo antag -4.11*, PTPN22 act -7.6, PTPN22 inh 2 7.5 and PLK1 inh -13.4.
Cc1nn(-c2ccccc2)c2c1C1(C(=O)Nc3ccccc31)N1C(=N2)Sc2ccccc21 (stereo not given) was read as Plk1 PBD FP -4.5, Pyk2 oligo antag -4.24*, PTPN22 act -11.0, PTPN22 inh 2 10.8 and PLK1 inh -6.4.
`Cc1ccc(C(=O)CSc2nnc(COc3cc(C)cc(C)c3)o2)cc1` gave Plk1 PBD FP 3.5, Pyk2 oligo antag 1.43, PTPN22 act 0.6, PTPN22 inh 2 -1.7 and PLK1 inh -10.5.
Screening CC(C)NC(=O)CN(C)S(=O)(=O)c1ccc(F)cc1 returned Plk1 PBD FP 24.0, Pyk2 oligo antag 0.63, PTPN22 act -12.4, PTPN22 inh 2 9.7 and PLK1 inh -6.7.

Bioassay records from PubChem BioAssay.
